The values that follow come from PubChem BioAssay (NCATS).

Assay [1] has as its target ATP-dependent 6-phosphofructokinase (Trypanosoma brucei brucei) (UniProt O15648). Description: qHTS Assay to Find Inhibitors of T. brucei phosphofructokinase: hit validation (AID 492961).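 Further: luminescence reports ADP formed as PFK phosphorylates fructose-6-phosphate with ATP; on the % scale 0 is the no-effect control and ±100 the full control effect.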 The procedure, abridged: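 ADP-Glo luminescence read-out of ADP formed by 1.25 nM PFK from 0.1 mM ATP and 0.5 mM F6P (TEA pH 8.0, 45 min, RT). Compounds titrated; activity normalized to no-enzyme and full-enzyme controls.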
For orientation: Quantitative high-throughput screening tests each substance at several concentrations.

The target of assay [2] is Luciferin 4-monooxygenase (Photinus pyralis) (UniProt P08659). Description: Biochemical firefly luciferase enzyme assay for NPC (AID 624030).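 Further: purified P. pyralis luciferase at 10 nM with luciferin and ATP substrate; 0% = DMSO and -100% = full luciferase inhibition by PTC124 control; nearly all actives have a fitted effect of over 70% in size.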 In outline: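 Direct inhibition of firefly luciferase enzyme (10 nM final, 50 mM Tris Acetate) assessed by luminescence within 5 minutes. Percent activity scaled between DMSO and PTC124 positive control, with concentration-effect curves classified by fit quality and response.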

The nature of assay [3]: qHTS profiling for inhibitors of Plasmodium falciparum proliferation (AID 504749). Further: nearly all actives have a fitted effect of over 60% in size. Further: potency means the concentration at half of the fitted maximal effect.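 On activity, negative = inhibition: 0% = DMSO vehicle and full inhibition = artemisinin control.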 Particulars: P. falciparum in erythrocytes, SYBR Green DNA, 72 h. The procedure, abridged:
(§1)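 Infected RBCs, 0.3% parasitemia/2.5% Hct final; cpd 72 h, 37 C, 5% CO2; lysis buffer with saponin/triton/SYBR Green I, o/n RT dark; FI 485/535; norm. to artemisinin (0.29 uM) and DMSO.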

In the next assay the test system is ATS189. Described as above. Particulars: P. falciparum in erythrocytes, SYBR Green DNA, 72 h; series mostly up to 28.7 µM. In outline:
as §1

The test system of the next assay is C2A. Described as above. Particulars: P. falciparum in erythrocytes, SYBR Green DNA, 72 h; series mostly up to 28.7 µM. The procedure, abridged:
as §1

A further assay relates to CP191. Described as above. Particulars: P. falciparum in erythrocytes, SYBR Green DNA, 72 h; series mostly up to 28.7 µM. In outline: as §1
A further assay concerns CP192. The description is as above. Particulars: P. falciparum in erythrocytes, SYBR Green DNA, 72 h; series mostly up to 28.7 µM. The procedure, abridged: as §1
The next assay concerns CP201. The assay is described as above. Particulars: P. falciparum in erythrocytes, SYBR Green DNA, 72 h; series mostly up to 28.7 µM. The procedure, abridged:
as §1

For a further assay, the system named is CP215. The assay is described as above. Particulars: P. falciparum in erythrocytes, SYBR Green DNA, 72 h; series mostly up to 28.7 µM. The procedure, abridged:
as §1

The test system of the next assay is CP237. The assay is described as above. Particulars: P. falciparum in erythrocytes, SYBR Green DNA, 72 h; series mostly up to 28.7 µM. In outline:
as §1

In the next assay the test system is CP238. Described as above. Particulars: P. falciparum in erythrocytes, SYBR Green DNA, 72 h; series mostly up to 28.7 µM. In outline:
as §1

The subject of a further assay is CP268. Described as above. Particulars: P. falciparum in erythrocytes, SYBR Green DNA, 72 h; series mostly up to 28.7 µM. The procedure, abridged: as §1
The next assay deals with CP269. The assay is described as above. Particulars: P. falciparum in erythrocytes, SYBR Green DNA, 72 h; series mostly up to 28.7 µM. The procedure, abridged: as §1
For the next assay, the system named is CP286. The description is as above. Particulars: P. falciparum in erythrocytes, SYBR Green DNA, 72 h; series mostly up to 28.7 µM. In outline:
as §1

In the next assay the test system is CP325. The description is as above. Particulars: P. falciparum in erythrocytes, SYBR Green DNA, 72 h; series mostly up to 28.7 µM. The procedure, abridged: as §1
The next assay has as its system CP329. The assay is described as above. Particulars: P. falciparum in erythrocytes, SYBR Green DNA, 72 h; series mostly up to 28.7 µM. In outline: as §1
In a further assay the test system is FAB9. The assay is described as above. Particulars: P. falciparum in erythrocytes, SYBR Green DNA, 72 h; series mostly up to 28.7 µM. In outline: as §1
The next assay relates to JCK. The description is as above. Particulars: P. falciparum in erythrocytes, SYBR Green DNA, 72 h; series mostly up to 28.7 µM. In outline:
as §1

The subject of a further assay is PC49. The description is as above. Particulars: P. falciparum in erythrocytes, SYBR Green DNA, 72 h; series mostly up to 28.7 µM. In outline: as §1
The target in assay [4] is Ubiquitin carboxyl-terminal hydrolase 1 (Homo sapiens) (UniProt O94782). Description: Inhibitors of USP1/UAF1: Pilot qHTS (AID 504865).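 Further: rhodamine fluorescence freed from ubiquitin-rhodamine substrate followed over time; top concentration of the series differs between compounds; on the % scale 0 is the no-effect control and ±100 the full control effect; nearly all actives have a fitted effect of over 35% in size.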 The procedure, abridged:
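USP1/UAF1 complex (1nM) preincubated with compound 15 min at room temperature, then Ub-Rho substrate (150nM final) added. Fluorescence read kinetically at 480/540 nm, 6 reads every 60 seconds. Buffer: 50mM HEPES pH 7.8, 0.5mM EDTA, 0.1 mg/ml BSA, 1mM TCEP, 0.01% Tween-20.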

Setting [5] is: at 28.7 µM (top of the series), parasite line A.
Where [6] appears, read: at 28.7 µM (top of the series), parasite line B.

Inconclusive results are not listed. Unmarked numbers belong to inactive results. The source made the active and inactive calls. The call rests on the fitted dose curve; in most records, active means well fitted curve in the direction sought with a large enough effect; inconclusive means small, poorly fitted or top-dose-only effect, or another doubt; inactive means no such curve, though single readings can be large; an effect the other way counts as inactive or inconclusive.

Luciferin 4-monooxygenase (Photinus pyralis), sequence (P08659 whole entry, looked up): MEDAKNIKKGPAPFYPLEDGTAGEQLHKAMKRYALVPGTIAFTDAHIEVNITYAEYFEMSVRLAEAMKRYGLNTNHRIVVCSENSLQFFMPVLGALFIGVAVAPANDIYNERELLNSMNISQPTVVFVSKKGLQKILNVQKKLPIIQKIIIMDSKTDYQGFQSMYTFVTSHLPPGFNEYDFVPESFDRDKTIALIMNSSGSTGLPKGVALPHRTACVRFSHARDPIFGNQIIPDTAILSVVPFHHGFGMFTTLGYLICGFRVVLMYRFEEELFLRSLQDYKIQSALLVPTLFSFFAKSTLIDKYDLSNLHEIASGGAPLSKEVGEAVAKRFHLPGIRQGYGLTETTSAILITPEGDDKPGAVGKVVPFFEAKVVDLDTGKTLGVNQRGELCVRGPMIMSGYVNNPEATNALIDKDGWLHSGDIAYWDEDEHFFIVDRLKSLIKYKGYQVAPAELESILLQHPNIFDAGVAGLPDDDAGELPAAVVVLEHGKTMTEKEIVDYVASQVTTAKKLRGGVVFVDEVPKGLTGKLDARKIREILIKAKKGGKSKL
ATP-dependent 6-phosphofructokinase (Trypanosoma brucei brucei), sequence (O15648 whole entry, looked up): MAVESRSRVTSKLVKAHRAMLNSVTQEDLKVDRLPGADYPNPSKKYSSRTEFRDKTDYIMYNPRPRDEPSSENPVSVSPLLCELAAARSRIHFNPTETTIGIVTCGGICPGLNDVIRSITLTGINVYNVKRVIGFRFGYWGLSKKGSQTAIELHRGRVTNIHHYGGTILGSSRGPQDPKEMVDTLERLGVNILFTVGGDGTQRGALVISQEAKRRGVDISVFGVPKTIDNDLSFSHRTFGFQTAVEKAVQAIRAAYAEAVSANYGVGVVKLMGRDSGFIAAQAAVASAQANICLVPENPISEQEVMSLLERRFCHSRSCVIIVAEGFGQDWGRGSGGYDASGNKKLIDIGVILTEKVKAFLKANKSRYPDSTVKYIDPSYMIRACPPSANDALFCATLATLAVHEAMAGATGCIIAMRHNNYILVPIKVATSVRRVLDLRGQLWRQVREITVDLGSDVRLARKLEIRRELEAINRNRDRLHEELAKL
Ubiquitin carboxyl-terminal hydrolase 1 (Homo sapiens), sequence (O94782 whole entry, looked up): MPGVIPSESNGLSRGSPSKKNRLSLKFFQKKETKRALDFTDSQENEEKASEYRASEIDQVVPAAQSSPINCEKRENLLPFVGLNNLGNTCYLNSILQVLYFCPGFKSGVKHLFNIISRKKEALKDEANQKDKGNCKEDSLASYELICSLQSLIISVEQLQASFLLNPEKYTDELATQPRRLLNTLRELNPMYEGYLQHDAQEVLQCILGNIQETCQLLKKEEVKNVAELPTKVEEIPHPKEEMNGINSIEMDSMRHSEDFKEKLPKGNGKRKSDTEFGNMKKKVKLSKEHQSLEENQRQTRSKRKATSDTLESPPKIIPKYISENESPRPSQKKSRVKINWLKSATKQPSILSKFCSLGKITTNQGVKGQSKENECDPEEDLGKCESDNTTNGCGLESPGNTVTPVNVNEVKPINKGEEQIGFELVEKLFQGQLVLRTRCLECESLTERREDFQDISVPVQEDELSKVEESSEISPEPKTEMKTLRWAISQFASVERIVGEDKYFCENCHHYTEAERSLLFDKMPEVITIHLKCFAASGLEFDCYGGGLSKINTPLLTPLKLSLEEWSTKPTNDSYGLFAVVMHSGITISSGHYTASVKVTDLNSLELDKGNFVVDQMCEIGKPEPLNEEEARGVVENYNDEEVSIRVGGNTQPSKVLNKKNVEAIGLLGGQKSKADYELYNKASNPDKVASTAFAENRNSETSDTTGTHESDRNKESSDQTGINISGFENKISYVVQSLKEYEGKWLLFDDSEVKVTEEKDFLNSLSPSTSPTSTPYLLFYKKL

For `CCCCCC(O)C1C(=O)OC(C)C(O)\C=C/C=C\C=C/C=C\C=C(\C)C(O)C(O)C(O)CC(O)CC(O)CC(O)CC(O)CC1O` (stereo not given), the compound was classed as inactive in assay [1]. Further, the Potency result (in assay [2]; with ATS189; in the assay with C2A; in the assay with CP191; in the assay with CP192; in the assay with CP201) was “inactive” each time. In addition, the Potency entry in the assay on CP215, with CP237, in the assay on CP238, in the assay on CP268, in the assay on CP269 and in the assay with CP286 was “inactive” in each case. For the same compound, the Potency entry with CP325, in the assay on CP329, in the assay on FAB9, with JCK and in the assay on PC49 was “inactive” each time. The activity, negative = inhibition in assay [3] (setting [5]) was 11.9%; in [3] (setting [6]), -8.14%.
As for `Nc1nc(/C(=C/CC(=O)O)C(=O)NC2C(=O)N3C(C(=O)O)=CCSC23)cs1` (stereo not given), in assay [4], the Potency result was “inactive”.
For `CCCCCCC(=O)O[C@H]1CC[C@H]2[C@@H]3CCC4CC(=O)C=C(C)[C@]4(C)[C@H]3CC[C@]12C` (stereo not given in full), the compound was called inactive in [1]. For the same compound, the Potency entry (in assay [2]; in the assay on ATS189; in the assay with C2A; in the assay with CP191; in the assay with CP192; in the assay with CP201) was “inactive” each time. Moreover, the Potency entry in the assay with CP215, in the assay with CP238, with CP268, in the assay on CP269, with CP325 and in the assay on CP329 was “inactive” in each case. Also, the Potency entry in the assay with FAB9, in the assay on JCK and with PC49 was “inactive” each time. The activity, negative = inhibition in [3] (setting [5]) was -7.1%; in assay [3] (setting [6]), -5.28%. Also, the Potency in the assay with CP286 is 11.2 µM (active).
Consider `CN1C2CCC1C(C(=O)O)C(OC(=O)c1ccccc1)C2` (stereo not given), for which, in assay [1], the compound was classed as inactive. The Potency result (in [4]; in assay [2]; with ATS189; with C2A; in the assay on CP191; in the assay on CP192) was “inactive” in each case. Moreover, the Potency result with CP201, in the assay on CP215, in the assay with CP237, with CP238, in the assay with CP268 and with CP269 was “inactive” throughout. The Potency result with CP286, in the assay with CP325, in the assay on CP329, in the assay with FAB9, with JCK and in the assay on PC49 was “inactive” in each case. Also, the results for the activity, negative = inhibition in assay [3] (setting [5]) and in assay [3] (setting [6]) were 9.89% and 6.56%, respectively.
In the case of `COc1ccc2c3c1O[C@H]1[C@@H](O)C=C[C@H]4C(C2)NCCC341` (stereo not given in full), the outcome in assay [1] was inactive. Moreover, the Potency entry (in assay [4]; in [2]; with ATS189; with C2A; in the assay on CP191; in the assay with CP192) was “inactive” in each case. Also, the Potency result with CP201, with CP215, in the assay with CP237, with CP238, in the assay on CP268 and in the assay on CP269 was “inactive” in each case. Further, the Potency entry in the assay with CP286, in the assay with CP325, in the assay with CP329, in the assay on FAB9, in the assay with JCK and in the assay on PC49 was “inactive” throughout. Also, the activity, negative = inhibition in [3] (setting [5]) is 7.6%; in assay [3] (setting [6]), -2.8%.
Take `CCCN1CCCC2Cc3nc(N)ncc3CC21` (stereo not given): the result in assay [1] was inactive. In addition, the Potency result (in assay [4]; in assay [2]; with ATS189; in the assay on C2A; in the assay with CP191; in the assay on CP192) was “inactive” in each case. Further, the Potency entry with CP201, with CP215, with CP237, in the assay on CP238, in the assay with CP268 and with CP269 was “inactive” throughout. The Potency entry in the assay on CP286, in the assay on CP325, in the assay with CP329, in the assay with FAB9, with JCK and in the assay with PC49 was “inactive” in each case. In addition, the activity, negative = inhibition in assay [3] (setting [5]) was 2.28%; in [3] (setting [6]), 5.03%.
Take `CC1(C)S[C@@H]2[C@H](N)C(=O)N2C1C(=O)O` (stereo not given in full): the compound was classed as inactive in assay [1]. Also, the Potency entry (in assay [2]; in the assay with ATS189; with C2A; with CP191; in the assay on CP192; with CP201) was “inactive” each time. The Potency result in the assay with CP215, with CP237, with CP238, in the assay on CP268, in the assay on CP269 and in the assay with CP286 was “inactive” in each case. Also, the Potency entry in the assay with CP325, in the assay with CP329, with FAB9, in the assay on JCK and with PC49 was “inactive” in each case. The activity, negative = inhibition in assay [3] (at 12.8 µM (top of the series), parasite line A) was 15.1%; in [3] (at 12.8 µM (top of the series), parasite line B) it was 13.6%.
Take `Cc1ccc2c(c1)[C@@H]1CN(C)CC[C@H]1N2`: the compound was classed as inactive in assay [1]. Further, the Potency result (in assay [4]; in assay [2]; in the assay on ATS189; in the assay on C2A; with CP191; in the assay on CP192) was “inactive” throughout. Also, the Potency result with CP201, in the assay with CP215, in the assay with CP238, in the assay on CP268, in the assay with CP269 and with CP286 was “inactive” in each case. The Potency result with CP325, in the assay with CP329, with FAB9, in the assay with JCK and in the assay with PC49 was “inactive” in each case. The activity, negative = inhibition in assay [3] (setting [5]) was 6.31%; in assay [3] (setting [6]), 11.3%.
Turning to `C=C1Nc2ccccc2C(=O)N1c1ccccc1C`, the result in assay [1] was inactive. For the same compound, the Potency result (in [2]; in the assay with ATS189; in the assay on C2A; in the assay with CP191; with CP192; with CP201) was “inactive” throughout. The Potency entry in the assay on CP215, with CP237, with CP238, in the assay on CP268, in the assay with CP269 and in the assay on CP286 was “inactive” throughout. For the same compound, the Potency result in the assay with CP325, in the assay on CP329, in the assay on FAB9, in the assay with JCK and in the assay on PC49 was “inactive” throughout. For the same compound, the activity, negative = inhibition in [3] (setting [5]) is -20.1%; in [3] (setting [6]), -23.4%.
`OCC(O)[C@H]1O[C@@H]2O[C@H](C(Cl)(Cl)Cl)O[C@@H]2[C@H]1O` (stereo not given in full): in assay [1], the outcome was inactive. The Potency result (in assay [4]; in assay [2]; with ATS189; in the assay on C2A; in the assay with CP191; in the assay on CP192) was “inactive” each time. Besides, the Potency result in the assay with CP201, with CP215, with CP237, in the assay on CP238, in the assay with CP268 and in the assay with CP269 was “inactive” each time. The Potency result in the assay with CP286, in the assay with CP325, with CP329, in the assay with FAB9, in the assay on JCK and with PC49 was “inactive” each time. Also, the activity, negative = inhibition in [3] (setting [5]) was 8.92%; in assay [3] (setting [6]) it was 3.35%.
With `C=CC[N+]1(C)CCC23c4c5ccc(O)c4O[C@H]2C(=O)CC[C@@]3(O)C1C5` (stereo not given in full), the compound was classed as inactive in [1]. Besides, the Potency entry (in assay [4]; in assay [2]; in the assay on ATS189; with C2A; in the assay on CP191; with CP192) was “inactive” each time. The Potency entry in the assay on CP201, in the assay on CP215, in the assay with CP237, in the assay on CP238, in the assay on CP268 and with CP269 was “inactive” each time. The Potency result with CP286, in the assay with CP325, in the assay with CP329, in the assay with FAB9, in the assay on JCK and with PC49 was “inactive” in each case. The figures for the activity, negative = inhibition in assay [3] (setting [5]) and in assay [3] (setting [6]) were 14% and 14.5%, respectively.
